# Inconclusive results are not listed. Unmarked numbers belong to inactive results. Calls of active or inactive are those of the source. Calls come from the whole dose curve; as a rule, active = well fitted inhibition curve with a large enough effect; inconclusive = small, poorly fitted or top-dose-only effect; inactive = flat fitted curve, though single readings scatter.
# Assays:
# [1] = qHTS profiling for inhibitors of Plasmodium falciparum proliferation (AID 504749); note: nearly all actives have a fitted effect of over 60% in size;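 for activity, negative = inhibition: 0% = DMSO vehicle and full inhibition = artemisinin control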; conditions: P. falciparum in erythrocytes, SYBR Green DNA, 72 h
# How it was run: (§1)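 SYBR Green fluorescence (ex 485 nm, em 535 nm) reports parasite DNA after 72 h compound exposure of infected red cells at 0.3% parasitemia, 2.5% hematocrit; signal normalized to 0.29 uM artemisinin and vehicle wells.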
# 3D7 = assay: as above; conditions: P. falciparum in erythrocytes, SYBR Green DNA, 72 h; series mostly up to 28.7 µM
# How it was run: as §1
# 7G8 = assay: as above; conditions: P. falciparum in erythrocytes, SYBR Green DNA, 72 h; series mostly up to 28.7 µM
# How it was run: as §1
# [2] = at 28.7 µM (top of the series), parasite line A
# [3] = at 28.7 µM (top of the series), parasite line B
# Potency is the fitted concentration of half-maximal effect.
smiles,measurement,setting,value
NC(=O)C1c2ccccc2CCc2ccccc21,"activity, negative = inhibition",[1]; [2],-4.87%
same,"activity, negative = inhibition",[1]; [3],8.64%
same,Potency,3D7,inactive
same,Potency,7G8,inactive
CCCCO,"activity, negative = inhibition",[1]; [2],5.51%
same,"activity, negative = inhibition",[1]; [3],16.3%
same,Potency,3D7,inactive
same,Potency,7G8,inactive
CC(O)CN(C)C (centres undefined),"activity, negative = inhibition",[1]; [2],11.7%
same,"activity, negative = inhibition",[1]; [3],-4.96%
same,Potency,3D7,inactive
same,Potency,7G8,inactive
Cc1ncc(C[n+]2csc(CCOP(=O)(O)O)c2C)c(N)n1,"activity, negative = inhibition",[1]; [2],-5.57%
same,"activity, negative = inhibition",[1]; [3],6.98%
same,Potency,3D7,inactive
same,Potency,7G8,inactive
O=P(O)(O)O,"activity, negative = inhibition",[1]; [2],1.79%
same,"activity, negative = inhibition",[1]; [3],16.4%
same,Potency,3D7,inactive
same,Potency,7G8,inactive
FC(F)(F)COCC(F)(F)F,"activity, negative = inhibition",[1]; [2],12.5%
same,"activity, negative = inhibition",[1]; [3],-2.69%
same,Potency,3D7,inactive
same,Potency,7G8,inactive
CC1C(=O)CC2C3(C)CCC2(C(C)C(=O)O)C(=O)C13 (centres undefined),"activity, negative = inhibition",[1]; [2],5.64%
same,"activity, negative = inhibition",[1]; [3],13.7%
same,Potency,3D7,inactive
same,Potency,7G8,inactive
COc1ccc(/C=N/NC(=O)c2ccncc2)c(C(=O)O)c1OC,"activity, negative = inhibition",[1]; [2],15.9%
same,"activity, negative = inhibition",[1]; [3],-6.37%
same,Potency,3D7,inactive
same,Potency,7G8,inactive
Cc1cc2nc3c(=O)[nH]c(=O)nc-3n(C[C@H](O)[C@H](O)[C@H](O)COP(=O)(O)OP(=O)(O)OC[C@H]3O[C@@H](n4cnc5c(N)ncnc54)[C@H](O)[C@@H]3O)c2cc1C,"activity, negative = inhibition",[1]; [2],-1.67%
same,"activity, negative = inhibition",[1]; [3],14.9%
same,Potency,3D7,inactive
same,Potency,7G8,inactive
O=C(O)Cc1nn(Cc2ccc(Br)cc2F)c(=O)c2ccccc12,"activity, negative = inhibition",[1]; [2],0.835%
same,"activity, negative = inhibition",[1]; [3],-5.83%
same,Potency,3D7,inactive
same,Potency,7G8,inactive
CCC(Cc1c(I)cc(I)c(O)c1I)C(=O)O (centres undefined),"activity, negative = inhibition",[1]; [2],0.0242%
same,"activity, negative = inhibition",[1]; [3],-1.87%
same,Potency,3D7,inactive
same,Potency,7G8,inactive
O=P(O)(O)OC[C@H]1O[C@](O)(COP(=O)(O)O)[C@@H](O)[C@@H]1O,"activity, negative = inhibition",[1]; [2],8.54%
same,"activity, negative = inhibition",[1]; [3],12.4%
same,Potency,3D7,inactive
same,Potency,7G8,inactive
O=C(NCCNCC(O)COc1ccc(O)cc1)N1CCOCC1 (centres undefined),"activity, negative = inhibition",[1]; [2],8.13%
same,"activity, negative = inhibition",[1]; [3],8.21%
same,Potency,3D7,inactive
same,Potency,7G8,inactive
O=c1[nH]c(=O)n([C@H]2C[C@H](O)[C@@H](CO)O2)cc1/C=C/Br,"activity, negative = inhibition",[1]; [2],6.74%
same,"activity, negative = inhibition",[1]; [3],-10.9%
same,Potency,3D7,inactive
same,Potency,7G8,inactive
O=C(/C=C/c1cccc(F)c1)NC1CC1,"activity, negative = inhibition",[1]; [2],-17.7%
same,"activity, negative = inhibition",[1]; [3],-9.61%
same,Potency,3D7,inactive
same,Potency,7G8,inactive
CN1CCC(OC(=O)C(Oc2ccc(Cl)cc2)Oc2ccc(Cl)cc2)CC1,"activity, negative = inhibition",[1]; [2],7.76%
same,"activity, negative = inhibition",[1]; [3],-8.26%
same,Potency,3D7,inactive
same,Potency,7G8,inactive
O=C(O)[C@H]1C(=CCO)O[C@H]2CC(=O)N12,"activity, negative = inhibition",[1]; [2],6.84%
same,"activity, negative = inhibition",[1]; [3],1.77%
same,Potency,3D7,inactive
same,Potency,7G8,inactive
CC(C)(COP(=O)(O)OP(=O)(O)OC[C@H]1O[C@@H](n2cnc3c(N)ncnc32)[C@H](O)[C@@H]1OP(=O)(O)O)C(O)C(=O)NCCC(=O)NCCS (some centres undefined),"activity, negative = inhibition",[1]; [2],7.03%
same,"activity, negative = inhibition",[1]; [3],2.39%
same,Potency,3D7,inactive
same,Potency,7G8,inactive
CN1c2c(nc(N)[nH]c2=O)NCC1CNc1ccc(C(=O)NC(CCC(=O)O)C(=O)O)cc1 (centres undefined),"activity, negative = inhibition",[1]; [2],2.92%
same,"activity, negative = inhibition",[1]; [3],-8.81%
same,Potency,3D7,inactive
same,Potency,7G8,inactive
CN1CCCC(CN2c3ccccc3Sc3ccccc32)C1 (centres undefined),Potency,3D7,inactive
same,Potency,7G8,11.2 µM (active)
O=C1c2ccccc2C(=O)C1c1ccc(Cl)cc1,"activity, negative = inhibition",[1]; [2],10.7%
same,Potency,3D7,inactive
same,Potency,7G8,inactive
O=C(c1cc2ccccc2o1)N1CCN(Cc2ccccc2)CC1,Potency,[1]; parasite line A,7.94 µM (active)
same,Potency,7G8,7.94 µM (active)
C[C@H](CCC(=O)O)[C@H]1CC[C@H]2[C@@H]3CC[C@@H]4C[C@H](O)CC[C@]4(C)[C@H]3C[C@H](O)[C@]12C,"activity, negative = inhibition",[1]; [2],0.235%
same,Potency,3D7,inactive
same,Potency,7G8,inactive
CC(=O)[C@H]1CC[C@H]2[C@@H]3C=CC4=CC(=O)CC[C@@]4(C)[C@H]3CC[C@]12C,"activity, negative = inhibition","[1]; at 12.8 µM (top of the series), parasite line A",0.59%
same,"activity, negative = inhibition","[1]; at 12.8 µM (top of the series), parasite line B",-8.1%
same,Potency,7G8,inactive
O=C1c2ccccc2CN2C(=O)c3ccccc3CN12,Potency,3D7,inactive
same,Potency,7G8,inactive
CCOc1cc(-c2nccc3cc(OC)c(OC)cc23)cc(OCC)c1OCC,Potency,[1]; parasite line A,8.91 µM (active)
same,Potency,[1]; parasite line B,11.2 µM (active)
same,Potency,7G8,11.2 µM (active)
O=C(O)C1=C(CSc2nnnn2CS(=O)(=O)O)CS[C@@H]2[C@H](NC(=O)[C@H](O)c3ccccc3)C(=O)N12,"activity, negative = inhibition",[1]; [2],-7.54%
same,"activity, negative = inhibition",[1]; [3],1.69%
same,Potency,3D7,inactive
same,Potency,7G8,inactive
Cn1c(=O)c2c(ncn2CCOC(=O)C(C)(C)Oc2ccc(Cl)cc2)n(C)c1=O,"activity, negative = inhibition",[1]; [2],-0.561%
same,Potency,3D7,inactive
same,Potency,7G8,inactive
COc1ccc2nc(NC(=O)Nc3ccccc3)sc2c1,"activity, negative = inhibition",[1]; [3],5.72%
same,Potency,7G8,10 µM (active)
C[C@H](O)CN(C)C,"activity, negative = inhibition",[1]; [2],9.28%
same,"activity, negative = inhibition",[1]; [3],3.53%
same,Potency,3D7,inactive
same,Potency,7G8,inactive
CC(=O)c1ccc2c(c1)N(CCCN1CCN(CCO)CC1)c1ccccc1S2,Potency,7G8,7.08 µM (active)
CO,"activity, negative = inhibition",[1]; [2],8.74%
same,"activity, negative = inhibition",[1]; [3],-8%
same,Potency,3D7,inactive
same,Potency,7G8,inactive
c1ccc2c(c1)Sc1ccccc1N2CCN1CCCC1,Potency,3D7,11.2 µM (active)
same,Potency,7G8,7.08 µM (active)

# From PubChem BioAssay (NCATS)
